# Active and inactive are the calls of the source.
# What was measured:
# [1] = system: Plasmodium falciparum Sir2 (PF13_0152, Sir2A); test: Plasmodium falciparum Sir2A binding compounds – biochemical, small-molecule microarray, 635 nm fluorescence, primary screen (AID 1098); settings: fluorescence 635 nm, higher = more signal;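 further: score merges spot fluorescence intensity with its signal-to-noise ratio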
# [2] = probe aDKK1 binding to arrayed compounds – biochemical, biotinylated probe, 635/667 nm fluorescence, primary screen (AID 1099); settings: small-molecule microarray, higher = more signal;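 further: score merges 667nm spot fluorescence with signal to noise across triplicate slides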
# [3] = probe aCHRDL2 binding to arrayed compounds – biochemical, biotinylated probe, 635/667 nm fluorescence, primary screen (AID 1100); settings: small-molecule microarray, higher = more signal
# [4] = change in splice reporter luminescence, either direction, cell-based, HEK293, spliceosome inhibition project, primary screen (AID 1101); settings: HEK293 splicing luciferase reporter, 24 h, higher = more signal, called active from +8 up or from −8 down;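 further: HEK293 cells carrying a splicing-competent luciferase reporter gene; test concentration not given here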
# [5] = molecular target: Fibroblast growth factor 10 (Homo sapiens) (UniProt O15520); test: compounds binding fibroblast growth factor 10 – biochemical, small-molecule microarray, 635 nm fluorescence, primary screen (AID 1102); settings: FGF10 binding, fluorescence 635 nm, higher = more signal
# [6] = system: glycogen synthase kinase-3 (GSK3A per assay name; protocol says GSK3B); test: compounds binding glycogen synthase kinase-3 – biochemical, small-molecule microarray, 635 nm fluorescence, GSK3A, primary screen (AID 1103); settings: fluorescence 635 nm, higher = more signal; further: the record names both GSK3A and GSK3B
# [7] = molecular target: Epidermal growth factor receptor (Homo sapiens) (UniProt P00533); test: compounds binding epidermal growth factor receptor – biochemical, small-molecule microarray, 635 nm fluorescence, primary screen (AID 1104); settings: EGFR binding, higher = more signal;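 further: score merges 667 nm emission intensity with spot signal to noise over triplicate slides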
# [8] = molecular target: Follistatin-related protein 3 (Homo sapiens) (UniProt O95633); test: compounds binding follistatin-related protein 3 – biochemical, small-molecule microarray, 635 nm fluorescence, primary screen (AID 1105); settings: FSTL3 binding, higher = more signal;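 further: score merges emission near 667 nm and signal to noise per printed spot across three slides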
# [9] = molecular target: Dickkopf-related protein 1 (Homo sapiens) (UniProt O94907); test: small molecules binding DKK1 protein – biochemical, small-molecule microarray, 635 nm fluorescence scan, primary screen (AID 1106); settings: higher = more signal;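 further: score merges emission near 667 nm with signal to noise over three replicate slides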
# [10] = system: Inhibin beta A chain (activin A); test: small molecules binding activin A – biochemical, small-molecule microarray, 635 nm fluorescence scan, primary screen (AID 1107); settings: INHBA, higher = more signal;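 further: mouse activin A protein probed at 4.33 µg/mL on printed slides; score merges bound-protein fluorescence near 667 nm with spot signal-to-noise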
# [11] = system: Human papillomavirus type 1a protein E7 (residues 44-93); test: small molecules binding HPV E7 44-93 – biochemical, small-molecule microarray, residues 44-93, 635 nm fluorescence, primary screen (AID 1108); settings: fluorescence 635 nm, higher = more signal;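 further: E7 fragment applied at 1 µg/mL in TBST for 1 h at 4 C; score combines spot fluorescence with its signal to noise ratio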
# [12] = hepatitis C replication reporter changes, two-sided – Huh7 cells, luciferase reporter, HCV replication inhibitor project, primary screen (AID 1109); settings: Huh7 HCV replicon luciferase reporter, 48 h; higher = more signal;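 further: huh7 hepatoma cells harbouring a luciferase neomycin HCV replicon reporter; luciferase luminescence as measure of HCV replicon replication; test concentration not given here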
# [13] = molecular target: Left-right determination factor 2 (Homo sapiens) (UniProt O00292); test: small molecules binding LEFTY2 protein – biochemical, small-molecule microarray, 635 nm fluorescence scan, primary screen (AID 1110); settings: higher = more signal
# [14] = molecular target: Calmodulin-1 (Homo sapiens) (UniProt P0DP23); test: small molecules binding calmodulin-1 with EGTA – biochemical, small-molecule microarray, Cy5-labelled CALM1, profiling panel (AID 1111); settings: Cy5-CALM1 binding fluorescence, higher = more signal;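 further: labelled calmodulin applied in Tris saline Tween buffer holding calcium plus EGTA and DTT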
# [15] = molecular target: Calmodulin-1 (Homo sapiens) (UniProt P0DP23); test: small molecules binding Ca-loaded calmodulin-1 – biochemical, small-molecule microarray, Cy5-labelled CALM1, plus calcium, artefact control for SMM control-protein annotation, profiling panel (AID 1112); settings: Cy5-CALM1 binding fluorescence, higher = more signal;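 further: score merges spot fluorescence with signal to noise from triplicate slides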
# [16] = probe aWnt5a binding to arrayed compounds – biochemical, biotinylated probe, 635/667 nm fluorescence, primary screen (AID 1113); settings: small-molecule microarray, higher = more signal;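 further: score merges 667 nm fluorescence intensity with signal-to-noise per printed feature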
# [17] = probe aShh binding to arrayed compounds – biochemical, biotinylated probe, 635/667 nm fluorescence, primary screen (AID 1114); settings: small-molecule microarray, higher = more signal;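 further: probe is biotin-labelled aShh protein from a stem cell growth factor screen; measures binding of labelled protein to compounds printed on the slide; score merges feature fluorescence at 667 nm with signal-to-noise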
# [18] = probe aNog binding to arrayed compounds – biochemical, biotinylated probe, 635/667 nm fluorescence, primary screen (AID 1115); settings: small-molecule microarray, higher = more signal;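 further: probe is biotinylated aNog protein used at 0.15 µg/mL for 1 h at 4 C; z-score combines 667 nm fluorescence of each spot with its signal to noise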
# [19] = molecular target: Torsin-1A-interacting protein 1 (Homo sapiens) (UniProt Q5JTV8); test: compound microarray binding of lysate hLAP1 – cell lysate, small-molecule microarray, COS7 lysate, 635/667 nm fluorescence, primary screen (AID 1116); settings: 635 nm fluorescence, higher = more signal
# [20] = molecular target: Alpha-bungarotoxin (Bungarus multicinctus) (UniProt P60615); test: compounds binding labelled alpha-BTX control protein – biochemical, small-molecule microarray, Alexa647 label, 635/667 nm fluorescence, artefact control for SMM control protein annotation, profiling panel (AID 1117); settings: alpha-BTX-A647 binding fluorescence, higher = more signal
# Chain of Alpha-bungarotoxin (Bungarus multicinctus) (P60615 whole entry, looked up): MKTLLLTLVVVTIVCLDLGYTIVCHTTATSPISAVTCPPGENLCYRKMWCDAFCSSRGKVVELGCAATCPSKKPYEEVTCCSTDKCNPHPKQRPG
# Chain of Fibroblast growth factor 10 (Homo sapiens) (O15520 whole entry, looked up): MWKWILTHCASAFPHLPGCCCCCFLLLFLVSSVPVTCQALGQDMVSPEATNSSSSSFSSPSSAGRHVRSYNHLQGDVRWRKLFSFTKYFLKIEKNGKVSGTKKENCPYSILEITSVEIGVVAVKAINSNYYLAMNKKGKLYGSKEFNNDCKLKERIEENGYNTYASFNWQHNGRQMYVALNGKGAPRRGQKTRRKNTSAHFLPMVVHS
# Chain of Dickkopf-related protein 1 (Homo sapiens) (O94907 whole entry, looked up): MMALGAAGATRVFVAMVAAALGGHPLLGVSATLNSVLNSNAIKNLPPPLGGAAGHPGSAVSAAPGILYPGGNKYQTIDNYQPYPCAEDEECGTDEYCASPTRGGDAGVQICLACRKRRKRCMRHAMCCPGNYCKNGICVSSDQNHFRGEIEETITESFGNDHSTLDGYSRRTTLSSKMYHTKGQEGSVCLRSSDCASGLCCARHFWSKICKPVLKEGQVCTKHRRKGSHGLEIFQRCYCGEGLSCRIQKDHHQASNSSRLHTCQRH
# Chain of Epidermal growth factor receptor (Homo sapiens) (P00533 whole entry, looked up): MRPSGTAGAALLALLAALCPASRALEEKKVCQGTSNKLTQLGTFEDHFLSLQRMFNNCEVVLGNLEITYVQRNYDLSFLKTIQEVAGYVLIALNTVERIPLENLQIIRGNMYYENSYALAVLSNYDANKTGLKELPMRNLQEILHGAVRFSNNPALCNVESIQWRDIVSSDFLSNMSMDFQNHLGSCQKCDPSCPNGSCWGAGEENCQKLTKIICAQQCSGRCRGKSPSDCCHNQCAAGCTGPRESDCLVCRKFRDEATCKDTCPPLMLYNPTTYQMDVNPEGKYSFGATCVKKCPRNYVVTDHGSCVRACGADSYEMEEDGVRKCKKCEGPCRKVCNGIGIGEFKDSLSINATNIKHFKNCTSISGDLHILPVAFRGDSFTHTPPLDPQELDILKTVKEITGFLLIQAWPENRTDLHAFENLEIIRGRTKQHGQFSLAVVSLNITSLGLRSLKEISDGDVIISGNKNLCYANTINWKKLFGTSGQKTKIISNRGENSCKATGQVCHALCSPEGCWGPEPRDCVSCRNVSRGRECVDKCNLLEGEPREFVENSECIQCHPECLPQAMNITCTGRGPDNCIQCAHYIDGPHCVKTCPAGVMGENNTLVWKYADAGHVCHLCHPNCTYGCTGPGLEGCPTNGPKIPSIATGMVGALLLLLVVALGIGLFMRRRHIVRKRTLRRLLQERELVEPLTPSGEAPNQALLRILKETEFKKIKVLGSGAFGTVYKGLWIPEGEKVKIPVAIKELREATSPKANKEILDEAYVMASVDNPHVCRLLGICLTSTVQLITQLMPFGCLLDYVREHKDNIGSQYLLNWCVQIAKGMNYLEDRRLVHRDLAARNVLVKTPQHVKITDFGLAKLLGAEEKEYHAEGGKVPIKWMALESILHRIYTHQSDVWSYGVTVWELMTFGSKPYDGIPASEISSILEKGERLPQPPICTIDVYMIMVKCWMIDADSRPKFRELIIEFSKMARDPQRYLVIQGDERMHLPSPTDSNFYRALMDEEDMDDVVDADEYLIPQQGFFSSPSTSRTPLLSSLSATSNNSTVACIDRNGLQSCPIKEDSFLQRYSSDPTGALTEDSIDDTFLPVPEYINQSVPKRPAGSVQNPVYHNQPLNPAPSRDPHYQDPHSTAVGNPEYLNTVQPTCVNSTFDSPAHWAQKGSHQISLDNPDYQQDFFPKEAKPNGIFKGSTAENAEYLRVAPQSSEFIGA
# Chain of Follistatin-related protein 3 (Homo sapiens) (O95633 whole entry, looked up): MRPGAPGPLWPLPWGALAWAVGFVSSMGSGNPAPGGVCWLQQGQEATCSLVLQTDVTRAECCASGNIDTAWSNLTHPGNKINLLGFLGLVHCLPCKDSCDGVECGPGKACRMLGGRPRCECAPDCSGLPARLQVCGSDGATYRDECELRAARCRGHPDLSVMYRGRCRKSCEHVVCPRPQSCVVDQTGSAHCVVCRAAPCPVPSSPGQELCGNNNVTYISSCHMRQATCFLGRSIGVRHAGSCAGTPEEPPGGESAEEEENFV
# Chain of Torsin-1A-interacting protein 1 (Homo sapiens) (Q5JTV8 whole entry, looked up): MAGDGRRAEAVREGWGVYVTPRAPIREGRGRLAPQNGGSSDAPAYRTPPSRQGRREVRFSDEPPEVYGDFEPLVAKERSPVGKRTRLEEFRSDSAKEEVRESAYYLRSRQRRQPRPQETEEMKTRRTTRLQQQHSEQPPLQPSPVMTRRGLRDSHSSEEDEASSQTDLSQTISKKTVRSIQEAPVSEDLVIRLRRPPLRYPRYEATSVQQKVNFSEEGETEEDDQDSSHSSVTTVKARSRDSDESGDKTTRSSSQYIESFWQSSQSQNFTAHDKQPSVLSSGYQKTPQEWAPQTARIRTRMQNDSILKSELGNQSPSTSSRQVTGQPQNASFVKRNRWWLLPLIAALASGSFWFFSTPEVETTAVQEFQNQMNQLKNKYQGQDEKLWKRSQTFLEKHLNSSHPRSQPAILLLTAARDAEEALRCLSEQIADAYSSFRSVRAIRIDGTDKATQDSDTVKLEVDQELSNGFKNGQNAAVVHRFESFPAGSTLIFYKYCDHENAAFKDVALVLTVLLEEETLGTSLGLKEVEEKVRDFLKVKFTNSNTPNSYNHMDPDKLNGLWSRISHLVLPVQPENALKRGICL
# Chain of Left-right determination factor 2 (Homo sapiens) (O00292 whole entry, looked up): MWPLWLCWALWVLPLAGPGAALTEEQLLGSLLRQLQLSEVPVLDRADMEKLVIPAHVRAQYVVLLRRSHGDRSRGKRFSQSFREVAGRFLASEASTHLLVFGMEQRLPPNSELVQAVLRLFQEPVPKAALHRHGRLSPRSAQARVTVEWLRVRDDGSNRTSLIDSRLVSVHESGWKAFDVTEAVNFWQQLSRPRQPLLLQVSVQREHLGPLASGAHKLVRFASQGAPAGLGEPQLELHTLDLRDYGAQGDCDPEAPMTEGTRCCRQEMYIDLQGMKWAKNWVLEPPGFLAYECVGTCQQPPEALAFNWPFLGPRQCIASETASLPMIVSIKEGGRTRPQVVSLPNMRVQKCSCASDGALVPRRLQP
Compound,composite z-score [1],composite z-score [2],composite z-score [3],z-score [4],composite z-score [5],composite z-score [6],composite z-score [7],composite z-score [8],composite z-score [9],composite z-score [10],composite z-score [11],z-score [12],composite z-score [13],composite z-score [14],composite z-score [15],composite z-score [16],composite z-score [17],composite z-score [18],composite z-score [19],composite z-score [20]
CC(C)[C@@H](OCc1ccccc1)[C@H](C)C=NOC[C@@H](O)COCc1ccco1,-0.887,-0.869,-0.666,-0.129 (inactive),-0.557,-0.279,-1.11,-0.94,-1.62,-3.73,-0.549,-2.38,-1.05,-1.71,-1.81,-0.204,-0.37,-0.577,-1.05,-0.0069
CCOC(=O)CCN1C(=O)[C@H]2[C@H]3[C@H](O)[C@H](O)CC(=NOCC(C)C)[C@H]3CC[C@H]2C1=O,-0.108,0.16,0.782,0.108 (inactive),-0.147,-0.239,0.214,-0.276,-0.0273,0.617,-0.245,0.453,0.0607,-0.271,-0.26,-0.0346,-0.209,0.0669,0.326,0.797
CCCNC(=O)OC[C@H]1O[C@H](CCON=C(C)CCN2CCCc3nc(C)c(C)cc32)C=C[C@@H]1Oc1ccc(OC)cc1,0.333,0.595,-0.237,0.304 (inactive),0.653,0.73,0.509,0.605,0.687,0.491,0.652,-2.36,0.425,0.65,0.241,-0.119,0.0952,0.358,0.186,0.782
CC(C)=CCCC(C)=CCON=C1C[C@@H](O)[C@@H](O)[C@@H]2[C@@H]3C(=O)N(C(C)(C)C)C(=O)[C@@H]3CC[C@H]12,0.0059,0.0507,-0.396,0.129 (inactive),0.396,0.563,0.512,0.392,0.432,-0.159,0.356,0.217,0.61,-0.327,-0.889,-0.118,-0.153,-0.0446,0.452,0.135
O=C(NN=C1C[C@@H](O)[C@@H](O)[C@@H]2[C@@H]3C(=O)N(C4CCCCC4)C(=O)[C@@H]3CC[C@@H]12)OCc1ccccc1,0.174,0.261,0.515,0.662 (inactive),0.0342,0.0686,-0.0311,0.524,-0.0447,-0.347,-0.671,-0.771,0.482,-0.367,-0.606,-0.115,0.0156,-0.0522,-0.534,-0.0382
COc1ccc(O[C@H]2C=C[C@@H](c3ccccc3)O[C@@H]2COC(=O)CCC(C)=NO[C@@H]2O[C@H](COC(C)=O)[C@@H](OC(C)=O)[C@H](OC(C)=O)[C@H]2OC(C)=O)cc1,0.538,-0.397,-0.374,-0.315 (inactive),0.799,1.01,0.609,1.12,0.275,-0.116,1.29,-1.88,0.511,-0.126,-0.643,-0.0944,-0.206,-0.53,0.38,0.731
C#CCCCON=C1C[C@@H](O)[C@@H](O)[C@@H]2[C@@H]3C(=O)N(c4ccc(F)cc4F)C(=O)[C@@H]3CC[C@@H]12,0.191,-0.19,-0.71,0.0714 (inactive),-0.0402,0.225,0.259,0.218,0.302,-0.263,0.184,0.296,0.321,-0.212,-0.813,-0.197,-0.179,0.14,0.36,0.155
CCN1C(=O)[C@@H]2[C@H]3C(=CC[C@@H]2C1=O)C1(OCCCO1)[C@H]1O[C@H]1[C@H]3O,0.416,0.195,-0.0468,-9.75 (active),1.39,1.34,0.286,1.22,0.739,-0.0212,1.38,-4.67,0.352,0.669,-0.536,0.0293,-0.304,0.194,1.27,0.857
CCOC(=O)[C@H](CC(C)C)NC(=O)CCC1CC(OC(=O)NCc2ccc3c(c2)OCO3)CC2(CCCC(COC(=O)NCCCN3CCCC3=O)O2)O1 (stereo not given in full),0.929,-0.0602,-0.568,-0.719 (inactive),0.783,0.805,0.414,0.734,0.509,-0.0813,1.26,-0.584,0.563,0.542,-0.348,-0.0519,-0.0073,-0.158,0.0469,0.758
O=C1[C@H]2[C@H]3[C@H](O)[C@H](O)CC(=NOCc4ccccc4)[C@H]3CC[C@H]2C(=O)N1Cc1ccc2c(c1)OCO2,0.297,-0.208,-0.424,0.889 (inactive),0.322,0.238,0.338,0.534,0.582,0.157,-0.249,-0.188,0.621,-0.208,-0.444,-0.091,-0.0553,-0.243,0.336,0.413
